Shown are actives, neighbours in structure and some others; about 17% of the full set was active somewhere.
DT40 TDP1 no CPT: qHTS for Inhibitors of human tyrosyl-DNA phosphodiesterase 1 (TDP1): qHTS in cells in absence of CPT | DT40 Tdp1-/- hTDP1 cells, no CPT, ATP luminescence, 48 h | Potency, µM (highest dose often 46.2 µM), hits mostly inhibitors | 15% of 420,000 active | AID 686978, 2013; also: nearly all actives have a fitted effect of over 55% in size
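A cellular qHTS used chicken DT40 cells lacking endogenous Tdp1 but carrying stably transfected human TDP1. Compounds were applied without camptothecin, and cell growth kinetics were judged by ATP-dependent luminescence after ≥48 hr.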
HT1080NT lethal: kills 2HG-producing HT-1080-NT fibrosarcoma cells; HT-1080-NT fibrosarcoma viability, CellTiter-Glo ATP luminescence, 48 h; 1.6% of 360,000 active; Potency, µM (top dose mostly 46.1 µM), actives largely listed as cytotoxic; AID 686970;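 also: NT is the 2HG producing partner of a matched IDH1 knockdown line; nearly all actives have a fitted effect of over 55% in size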
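Fibrosarcoma NT cells, 750 per well in 5% FBS RPMI, were exposed to compound for 48 hours. Viability: CellTiter-Glo luminescence.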
HT1080 IDH1KD tx: HT-1080 IDH1 knockdown cell toxicity (counter line); 2% of 360,000 active; Potency, µM (series often up to 46.1 µM), usual class: cytotoxic; HT-1080 IDH1 knockdown viability, ATP luminescence, 48 h; AID 686971
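Using the IDH1-knockdown HT-1080 line run in the same batch and compound series as the NT line, viability after 48 h at 37 °C was determined by CellTiter-Glo luminescence and expressed as % activity.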
TGFb inhibitor: blocks TGF-b signaling; Potency, µM (titrated, usually from 46.1 µM), actives largely listed as inhibitors; AID 588855; HepG2 CAGA-GFP TGF-b/SMAD3 reporter, GFP fluorescence, 18 h; TGF-beta stimulated, 500 pg/mL final; 1.2% of 410,000 active; also: nearly all actives have a fitted effect of over 65% in size
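Cell-based qHTS in HEPG2 carrying a CAGA-GFP Smad reporter; compounds added before 500 pg/mL final TGF-beta, 18 h incubation at 37 degrees C, GFP fluorescence quantified per cell by imaging cytometry.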
DT40 TDP1 CPT: DT40-hTDP1 cell growth loss with CPT. chicken DT40 Tdp1-/-;hTDP1 cells + 20 nM CPT, ATP luminescence, 48 h. Potency, µM (series often up to 46.2 µM), most hits filed as inhibitors. 12% of 420,000 active. AID 686979; also: nearly all actives have a fitted effect of over 55% in size
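Chicken DT40 Tdp1-/- cells complemented with human TDP1, 400 cells/well, exposed to compounds plus 20 nM camptothecin for at least 48 h at 37 C; viability read as ATP content by CellTiter-Glo luminescence.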
HepG2 viability: HepG2 cytotoxicity, counter-screen for TGF-b inhibitors; HepG2 CAGA-GFP viability, ATP luminescence, 18 h; Potency, µM (series often up to 46.1 µM), hits mostly cytotoxic; 0.76% of 410,000 active
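HepG2 CAGA-GFP cells (1000/well, DMEM with 1% FBS) received compound, then TGF-beta at 500 pg/mL final, and were incubated 18 hours at 37 degrees C. Viability was read by CellTiter-Glo luminescence. Media-only wells were set as complete cell-killing and DMSO as no toxicity.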
Numbers stand for hits; - = inactive; ? = inconclusive; . = no result given; [ ] = remark or other dose. Calls follow the shape of the dose curve; as a rule, active = well fitted curve in the direction sought with a large enough effect; inconclusive = small, poorly fitted or top-dose-only effect, or another doubt; inactive = no such curve, though single readings can be large; an effect the other way counts as inactive or inconclusive.

SMILES | DT40 TDP1 no CPT | HT1080NT lethal | HT1080 IDH1KD tx | TGFb inhibitor | DT40 TDP1 CPT | HepG2 viability
O=C1/C(=C/c2ccc3c(c2)OCO3)Oc2cc(OCC(=O)N3CCC[C@H]3C(=O)O)ccc21 | - | - | - | - | 21µM | -
Cc1cccc(Cn2c(=O)n(-c3ccc(CC(=O)NCc4ccco4)cc3)c(=O)c3sccc32)c1 | 15µM | ? | ? | ? | 26µM | -
CC(C)CC(=O)C1CCCN(C(=O)c2ccc3oc(Cc4ccccc4)nc3c2)C1 (stereo not drawn) | 23µM | - | - | - | 23µM | -
Cc1sc2ccccc2[n+]1CCC(C)S(=O)(=O)[O-] (stereo not drawn) | - | - | - | - | - | -
CC(OC(=O)COc1ccccc1[N+](=O)[O-])C(=O)Nc1ccc(N2CCOCC2)cc1 (stereo not drawn) | - | - | - | - | - | -
Cc1cccc(NC(=O)C(=O)NNC(=O)c2ccc(C(C)(C)C)cc2)c1 | ? | 6.5µM | 8.2µM | - | ? | -
S=C(Nc1ccccc1)N1CCC(Cc2ccccc2)CC1 | 3.7µM | ? | ? | - | 4.1µM | -
O=C(NNC(=O)c1ccc(SCC2CCCO2)c([N+](=O)[O-])c1)c1ccc(F)cc1 (stereo not drawn) | 20µM | - | - | - | ? | -
Oc1ccc(-c2cn3c(n2)SCC3)cc1 | - | - | - | - | - | -
O=C1c2ccccc2S(=O)(=O)c2cc(N3CCC(C(=O)N4CCCCC4)CC3)ccc21 | 18.4µM | - | - | ? | 20.6µM | -
CS(=O)(=O)N(CC(=O)N/N=C/c1ccco1)c1ccccc1Br | - | - | - | - | - | -
Nc1nc(N)c(S(=O)(=O)c2ccccc2)c(Nc2ccccc2)n1 | . | . | . | ? | . | -
CCc1cccc(NS(=O)(=O)c2csc(C(N)=O)c2)c1 | 15µM | - | - | - | - | -
Cc1nn(CCO)c(N)c1C1(O)C(=O)Nc2c(Cl)cc(Cl)cc21 (stereo not drawn) | 3.26µM | - | - | ? | 4.11µM | -
COc1ccc(NC(=O)CN(C)C(=O)c2cccc(S(=O)(=O)N3CCCc4ccccc43)c2)cc1 | - | - | - | - | 10µM | -
C[C@H]1CCCCO[C@@H](CN(C)S(=O)(=O)c2ccc(F)cc2)[C@@H](C)CN([C@@H](C)CO)C(=O)c2cc(NC(=O)Nc3ccc4c(c3)OCO4)ccc2O1 | 9.2µM | - | - | - | 18.4µM | -
COc1ccc(C(=O)CSc2nnc(CNC(=O)c3ccccc3F)n2C)cc1OC | - | - | - | - | - | -
CCC1CN(C(=O)NCc2ccc(C)cc2)c2cc(Cl)ccc2O1 (stereo not drawn) | 23µM | - | - | ? | 21µM | -
Cc1cc(C)cc(NC(=O)CSc2nnc(-c3ccccc3C)o2)c1 | - | - | ? | - | - | -
Cc1cc(NC(=O)c2c(Cl)cccc2Cl)no1 | - | - | - | - | - | -
COc1ccc(/C=N/NC(=O)c2cccnc2)cc1COc1ccc([N+](=O)[O-])cc1 | 2.59µM | ? | 6.51µM | - | 2.59µM | -
CC(C)(C)C(=O)OCc1nc(-c2ccc(F)cc2)cs1 | - | - | - | - | - | -
CCCCn1c(SCC(=O)Nc2cc(C)on2)nc2ccccc2c1=O | - | - | - | - | ? | 4µM
CCc1nc(N)c(C#N)c(-c2ccncc2)c1C | - | - | - | - | - | -
COCC(=O)N1C[C@H]2CON(C)[C@H]2C[C@H]1c1cccc(-c2ccccc2OC)c1 | - | - | - | - | - | -
COC(=O)N1C(=O)[C@@](c2ccccc2)(C2CCCCC2)N1C(=O)OC | 18.4µM | ? | - | ? | ? | -
Oc1ccc(Br)cc1/C=N/NC(=S)NCCc1ccccc1 | 16µM | ? | ? | ? | ? | -
COc1ccc(Cn2c(SCC(=O)NCc3ccccc3)nc3ccccc32)cc1 | ? | . | . | ? | ? | -
